This is a sample that favours compounds with a hit; in the whole collection about 4% have one here.
NLRP3 yeast inh: NALP3 inhibition in yeast; Yeast reconstituted NLRP3/ASC/caspase-1, beta-gal luminescence, 24 h; actives 0.39% (n = 330,000); inhibition, % at 10 µM;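 active means inhibition of 50% or more; inactive means inhibition below 50%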;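 further: plate controls were induced DMSO wells for no effect and uninduced yeast grown without galactose for full effect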
NALP1 inh: blocks the NALP1 inflammasome reconstituted in yeast; S. cerevisiae NALP1/ASC/caspase-1 growth, X-gal OD620, 72 h; inhibition, % at 10 µM; actives 0.61% (n = 280,000); AID 2071; in the data active means inhibition mostly above about 24%, no sharp cut-off; inactive means mostly below about 32%
TIM10 inh: TIM10 yeast growth inhibition; S. cerevisiae TIM10 strain growth, BacTiter-Glo luminescence, 24 h; inhibition, % at 10 µM; actives 1.4% (n = 330,000); AID 463195;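 active means inhibition of 40% or more at the single tested concentration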;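 further: wild-type TIM10 isogenic control strain grown at permissive 25 °C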
tim10-1 inh: inhibits growth of tim10-1 mutant yeast; actives 2.2% (n = 330,000); S. cerevisiae tim10-1 ts strain growth, BacTiter-Glo, 24 h; inhibition, % at 20 µM;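 active means inhibition of at least 40%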;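 further: mutant grown at 25 °C; 0% = DMSO wells with yeast and 100% = wells holding no yeast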
tim23-1 inh: tim23-1 yeast growth inhibition | S. cerevisiae tim23-1 growth, BacTiter-Glo luminescence, 24 h | inhibition, % at 20 µM | actives 1.3% (n = 330,000) | AID 463212;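 active means growth inhibition of the mutant yeast at or above 50%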;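 further: temperature-sensitive mutant grown at 25 °C; plate controls were DMSO-treated mutant yeast for no effect and medium wells lacking yeast for full effect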
tim10-1 conf: tim10-1 yeast growth inhibition, confirmed; shares compounds with tim10-1 inh; S. cerevisiae tim10-1 ts strain growth, BacTiter-Glo, 24 h; inhibition, % at 20 µM; actives 56% (n = 7,400); AID 463213;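 active means inhibition of yeast growth at or above a set limit in either of two repeat tests at 20 µM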;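 further: tim10-1 mutant grown at permissive 25 °C to find synthetic lethal compounds; 0% = DMSO yeast wells and 100% = medium wells without yeast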
tim10 confirm: TIM10 yeast growth inhibition, confirmed; shares compounds with TIM10 inh; S. cerevisiae tim10 strain growth, BacTiter-Glo luminescence, 24 h; inhibition, % at 10 µM; actives 63% (n = 4,600); AID 463215;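 active means inhibition of yeast growth at or above a set limit in either of two replicates at 10 µM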;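 further: this counterscreen used the strain with wild-type TIM10; 0% = yeast with DMSO and 100% = medium wells lacking yeast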
The depositor's hits bear a star; nt = not tested or not shown.

SMILES	NLRP3 yeast inh	NALP1 inh	TIM10 inh	tim10-1 inh	tim23-1 inh	tim10-1 conf	tim10 confirm
N/C(=N\OC(=O)CC1CCCCC1)c1cccc([N+](=O)[O-])c1	5.9	32.6	46.0*	56.0*	38.4	65.4*	36.4*
COC(=O)C1CCN(C(=O)c2sc3nc(-c4ccccc4)cn3c2C)CC1	12.2	-7.4	43.5*	48.2*	39.9	38.3*	26.5
COC(=O)N1C(=O)[C@](c2ccccc2)(C2CCCCC2)N1C(=O)OC	12.3	21.2	43.5*	49.0*	48.8	32.3*	39.3*
O=C(OCCOc1ccccc1F)c1cccc(S(=O)(=O)N2CCOCC2)c1	1.3	nt	18.2	11.9	15.2	nt	nt
Oc1ccccc1-c1nc(NCCN2CCOCC2)c2ccccc2n1	-0.4	2.2	50.2*	52.4*	44.1	40.4*	31.5*
CCCc1cc(N2CCCC2)n2nc(C)c(-c3ccccc3)c2n1	28.4	32.1	50.5*	46.6*	46.2	22.9	19.3
COc1ccc2c(c1OC)C(=O)OC2Nc1nc(-c2cc3cc(Br)ccc3oc2=O)cs1 (stereo not given)	43.3	nt	58.5*	49.2*	40.2	60.5*	71.3*
O=C1C=CC(=O)N1CCNc1ncc(C(F)(F)F)cc1Cl	-46.1	54.6*	88.2*	92.0*	47.4	94.3*	97.8*
O=C(Cn1cnc2ccccc2c1=O)NC1CCS(=O)(=O)C1 (stereo not given)	21.0	nt	-11.5	0.4	13.2	nt	nt
Cn1ncc2c(Nc3ccc(Cl)c(Cl)c3)ncnc21	-4.3	6.8	7.4	21.5	22.6	nt	nt
COc1ccc(/C=C/C(=O)c2ccc3c(c2)OCCO3)cc1[N+](=O)[O-]	16.7	6.2	43.5*	43.1*	21.3	27.8	40.2*
CN(C)c1ccc(C2Nc3cccc4cccc(c34)N2)cc1	13.9	39.3*	66.1*	57.2*	40.4	57.8*	67.2*
O=[N+]([O-])c1c(NCc2ccccc2)cc(N2CCc3ccccc3C2)c2nonc12	16.1	18.4	28.2	12.1	22.8	nt	nt
CC1CCCC(NC(=O)Nc2cccs2)C1C (stereo not given)	21.5	-2.6	56.3*	55.5*	34.1	65.2*	52.5*
O=C(Nc1cccc(NC(=O)c2ccc(-c3ccc(Br)cc3)o2)c1)c1ccccc1	9.7	4.2	-40.0	0.7	-10.2	nt	nt
CCCCCc1ccc(-c2nnc(N)s2)cc1	33.8	-4.0	-20.8	-10.5	14.2	nt	nt
Cc1[nH]n(-c2ccccc2)c(=O)c1C(c1ccc(C(=O)O)cc1)c1c(C)[nH]n(-c2ccccc2)c1=O	5.5	19.8	13.8	7.6	23.8	nt	nt
COc1cc(SC)ccc1C(=O)OCC(=O)N1CCN(C(C)=O)CC1	15.7	nt	0.4	3.5	19.0	nt	nt
CCCC[n+]1c(-c2ccc(Cl)cc2Cl)csc1Nc1ccccc1	13.5	11.8	8.5	9.8	-1.6	nt	nt
CC(C)(C)C(=O)Nc1nnc(SCc2cccc(F)c2)s1	45.4	-4.1	8.0	2.8	30.3	nt	nt
COc1cccc(CN(C)C(=O)c2cccc(OCc3ccccc3)c2)c1	8.2	5.1	18.1	15.9	20.1	nt	nt
O=C(C1CCN(S(=O)(=O)c2ccccc2[N+](=O)[O-])CC1)N1CCOCC1	10.5	1.5	15.4	5.1	-3.0	nt	nt
COc1ccc(C)cc1S(=O)(=O)N(C)CC(=O)N1CCN(c2ccccc2)CC1	2.7	-6.0	-7.3	20.2	13.3	nt	nt
Cc1ccc(C)c(-n2c(C)cc(/C=N/NC(=O)c3c(C)nc4cc(C)ccn34)c2C)c1	-3.2	-19.8	41.8*	53.4*	38.7	31.5	27.0
COc1cccc(C(=O)N2CCN(Cc3nc(CC4CC4)no3)CC2)c1	-10.9	nt	-6.9	12.6	-5.6	nt	nt
SMILES	NLRP3 yeast inh	NALP1 inh	TIM10 inh	tim10-1 inh	tim23-1 inh	tim10-1 conf	tim10 confirm
Cn1c(CCNC(=O)c2ccccc2)nc2cc(NC(=O)C3CCCCC3)ccc21	1.0	6.8	5.2	16.7	2.0	nt	nt
CCN(C(=O)c1cc2c(=O)[nH]c3ccc(C)cc3c2s1)c1ccc(OC)cc1	-15.9	6.3	-0.1	8.9	-9.3	nt	nt
O=C(/C=C/c1ccco1)Nc1ccccc1N1CCCCC1	-3.9	23.7	53.7*	60.9*	41.4	57.8*	50.5*
C=C1C(=O)O[C@@H]2[C@H]3O[C@]3(C)CC/C=C(\C)CC[C@@H]12	-8.3	nt	48.7*	53.9*	46.4	37.7*	53.1*
CCSc1ccc([C@@H]2[C@@H]3C(=O)N(CC)C(=O)[C@@H]3[C@]3(C(=O)OC)CCCN23)cc1	3.4	nt	20.3	32.2	30.4	nt	nt
C=CCN1C=C/C(=C\C=C(C#N)C#N)c2ccccc21	13.0	15.1	39.2	37.0	26.2	nt	nt
CCCCCCCCCOC(=O)C(CC(=O)O)N1CCOCC1 (stereo not given)	19.7	44.9*	50.5*	42.5*	43.5	37.3*	44.0*
O=C(c1n[nH]c2ccccc12)N1CCN(S(=O)(=O)c2ccccc2)CC1	21.4	nt	4.2	24.3	20.9	nt	nt
CC(C)n1c(CSCc2ccc(Cl)cc2Cl)n[nH]c1=S	17.8	3.0	41.1*	49.1*	40.2	23.6	49.4*
COc1ccc(C(=O)Cn2c(C(=O)/C=C/c3ccccc3)nc3ccccc32)cc1	10.4	48.4	41.5*	49.4*	18.6	43.5*	35.5*
O=C(c1ccc(-n2cnnn2)cc1)N(C1CCCCC1)C1CCCCC1	8.4	-5.5	22.3	17.8	6.9	nt	nt
CN(C)S(=O)(=O)Oc1cccc(C(=O)Nc2ccc(Cl)c(Cl)c2)c1	-3.2	14.6	48.9*	57.1*	15.5	44.0*	65.2*
COc1ccc(/C=C2\CCc3ccccc3C2=O)cc1Cn1cccn1	33.6	11.2	42.0*	43.2*	35.8	39.9*	12.8
c1ccc(C2Nc3cccc4cccc(c34)N2)cc1	16.5	-0.5	28.2	33.8	42.2	nt	nt
Cc1nc(C)c(-c2csc(Nc3cccc(O)c3)n2)s1	21.1	7.4	48.1*	44.4*	24.0	24.6	31.1*
CC(C)(C)c1ccccc1NC(=S)NC1CCCCC1	28.0	7.5	44.6*	43.3*	36.9	20.4	32.3*
Cc1ccccc1/C(N)=N/OC(=O)N1c2ccccc2Sc2ccccc21	43.5	9.4	73.7*	72.4*	30.2	69.3*	81.3*
CC1(C)CC(/C=C/c2ccccc2)=Nc2ccccc2N1	22.8	11.8	66.8*	49.5*	46.3	54.2*	57.9*
CCc1cccc(N=c2c([N+](=O)[O-])nn(-c3ccc4c(c3)OCCO4)n2O)c1	-23.3	-6.1	57.4*	48.2*	46.9	31.1*	41.7*
